# Screening data deposited in PubChem by The Scripps Research Institute Molecular Screening Center.
# Compounds with a hit are over-represented: about 1.1% of the library has one in this group of screens.
# MOR-DOR ag-1 = OPRM1-OPRD1 heterodimerization agonism; activation, % at 9.3 µM; 340,000 tested, 0.3% active; AID 504326; P35372+P41143; cells, luminescence;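 note: 0% = vehicle-treated cells and 100% = reference agonist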
# HTR5A ag = counter-screen for OPRM1-OPRD1 agonists: human HTR5A agonism; 340,000 tested, 0.61% active; P47898; AID 504692; HTR5A agonist assay, luminescence, cell-based; activation, % at 9.3 µM; in the data active = activation mostly above about 9.5%, no sharp cut-off; inactive = mostly below about 7.6%;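 note: 0% = cells with vehicle only and 100% = reference agonist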
# Target sequence (P47898 whole entry, looked up): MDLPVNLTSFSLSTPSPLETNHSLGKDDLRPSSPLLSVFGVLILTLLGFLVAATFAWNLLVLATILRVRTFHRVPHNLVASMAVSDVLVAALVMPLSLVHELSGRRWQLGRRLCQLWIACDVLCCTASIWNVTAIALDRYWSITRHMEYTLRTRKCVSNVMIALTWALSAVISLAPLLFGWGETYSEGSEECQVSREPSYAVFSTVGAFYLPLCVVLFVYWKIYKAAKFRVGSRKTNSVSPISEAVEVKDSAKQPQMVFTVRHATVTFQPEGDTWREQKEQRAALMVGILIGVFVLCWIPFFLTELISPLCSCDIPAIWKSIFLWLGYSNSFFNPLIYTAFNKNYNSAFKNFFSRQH
# HTR5A inv ctr = inverse agonist of human HTR5A in OPRM1-OPRD1 counter-screen; AID 504634; inhibition, % at 9.3 µM; 340,000 tested, 0.083% active; P47898; HTR5A cell line, luminescence, inverse agonism; in the data active = inhibition mostly above about 23%, no sharp cut-off; inactive = mostly below about 18%;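 note: 0% = cells with DMSO and 100% = no-cell wells with DMSO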
# MOR-DOR inv ag = mu-delta opioid heterodimer inverse agonism; cell-based MOR-DOR heterodimer luminescence; inhibition, % at 9.3 µM; 340,000 tested, 0.21% active; in the data active = inhibition above about 22%, passing the limit was not always enough;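 note: 0% = cells with DMSO and 100% = wells without cells with DMSO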
# MOR-DOR ag-2 = promotes OPRM1-OPRD1 heterodimerization in HTR5A counter-screen; shares compounds with HTR5A ag; U2OS counter-screen cells, complementation luminescence, 3 h; activation, % at 9.3 µM; 800 tested, 13% active; AID 504913
# HTR5A ag conf = HTR5A (human) agonism, confirmation | shares compounds with HTR5A ag | HTR5A agonist cell assay, luminescence | activation, % at 9.3 µM | 800 tested, 17% active | AID 504915; in the data active = activation above about 17%;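 note: 0% = cells with vehicle only and 100% = full reference agonist response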
# The depositor's hits bear a star; x = no result given. Cut-off read from the data, not from the text of the source, unless noted: active = activation above about 18%; inactive = the rest.
SMILES,MOR-DOR ag-1,HTR5A ag,HTR5A inv ctr,MOR-DOR inv ag,MOR-DOR ag-2,HTR5A ag conf
C/C(CC(=O)NCc1ccco1)=N\NC(=O)c1ccc([N+](=O)[O-])cc1Cl,2,-2,5,-11,x,x
COc1ccc(S(=O)(=O)Nc2ncccc2C)c2ccccc12,-2,2,-8,11,x,x
CC1(C(=O)OCC(=O)Nc2cc(S(=O)(=O)N3CCOCC3)ccc2Cl)CC1(Cl)Cl (stereo not given),0,-1,2,0,x,x
COc1ccc(C(=O)O/N=C(\N)Cc2ccc(Cl)cc2)cc1OC,10,25*,-10,-59,7,6
Cc1nn(C)cc1S(=O)(=O)NCc1ccccc1Cl,-3,1,-1,15,x,x
O=C(N/N=C/c1ccco1)c1cccc(NC(=O)c2cccc(Cl)c2)c1,-3,24*,-63,16,26*,13
CC(=O)c1cccc(NC(=O)CCn2c(=S)oc3ccccc32)c1,-2,2,-8,10,x,x
C/C(=N/NC(=O)CNC(=O)c1ccccc1)c1ccc(C)cc1,0,-1,4,0,x,x
CCOC(=O)C1=C(COC(=O)/C=C/c2ccco2)NC(=O)NC1C (stereo not given),4,16*,3,-23,4,0
O=C1C=C(O)c2cccc(O)c2C1=O,2,2,3,-9,x,x
CC(OC(=O)C1CCN(S(=O)(=O)c2ccc(C(C)(C)C)cc2)CC1)C(=O)N(C)C1CCCCC1 (stereo not given),-3,-6,-14,11,x,x
CN(CC(=O)Nc1ccc(F)cc1)C(=O)C1Cc2ccccc2CN1S(C)(=O)=O (stereo not given),-3,-4,11,17,x,x
CCc1ccc(Nc2nnc(SCC(=O)NC(=O)c3cccn3C)s2)cc1,13,15*,-35,-66,0,-1
COCCn1c(C)cc(/C=C2\NC(=S)N(C)C2=O)c1C,-1,-1,2,5,x,x
O=C(Cc1ccc(S(=O)(=O)N2CCOCC2)s1)N1CCN(S(=O)(=O)c2cccc(Cl)c2)CC1,1,1,-21,-5,x,x
COc1cccc(Nc2nc(CC(C)=O)ns2)c1,-2,19*,-51,10,0,2
CCOC(=O)C(=CNc1cc(OC)ccc1-n1cccc1)C(=O)OCC,3,16*,-43,-13,0,5
O=C(CSC1=NCCN1)Nc1cccc(C(F)(F)F)c1,-2,23*,-57,8,24*,5
N/C(Cc1ccc(Cl)c(Cl)c1)=N\OC(=O)c1cccs1,1,44*,-104,-4,2,1
COc1cc(NC(=O)CCc2nnc3ccc(N4CCCCC4)nn23)cc(OC)c1OC,2,8,11,-9,x,x
CCCCC1(C)NC(=O)N(CC(=O)Nc2ccc(Cl)cc2C)C1=O (stereo not given),-1,3,-13,8,x,x
O=[N+]([O-])c1ccc(/C=N/N/C(=N/c2ccccn2)c2ccccn2)cc1,3,-2,3,-18,x,x
COc1ccc(OC)c(Cc2nnc(CCC(=O)N3CCN(C4CCCC4)CC3)o2)c1,-1,-2,6,5,x,x
COc1ccc2[nH]c(C)c(CCNC(=S)Nc3cc(C)cc(C)c3)c2c1,0,20*,-56,-2,3,-2
O=C(Cc1cccc(C(F)(F)F)c1)Nc1cc(S(=O)(=O)N2CCOCC2)ccc1N1CCCC1,0,5,-12,1,x,x
SMILES,MOR-DOR ag-1,HTR5A ag,HTR5A inv ctr,MOR-DOR inv ag,MOR-DOR ag-2,HTR5A ag conf
O=C(CS(=O)(=O)c1ccc(F)cc1)Nc1nnc(-c2ccccc2Cl)o1,-2,34*,-92,11,0,-5
Cc1cc(OCCn2nc(C(=O)O)c3ccccc3c2=O)ccc1C(C)C,3,20*,-55,-21,-2,-9
COc1ccc(Cl)cc1N(CC(=O)NCCSc1ccccn1)S(=O)(=O)c1ccccc1,1,16*,-49,-8,1,18*
CC1Cc2ccccc2N1C(=O)COC(=O)c1c2c(nc3ccccc13)CCCCC2 (stereo not given),6,22*,-91,-29,12,4
CCn1nc(C)c(/C=N/NC(=O)c2nc3nc(C)cc(C)n3n2)c1C,0,16*,-13,-1,2,6
Cc1ccc(-c2csc(-c3c[nH]c4ccccc34)n2)c(C)c1,1,-7,18,-4,x,x
CCn1c(C)nc2cc(C(=O)N/N=C/c3ccc(OC)c(O)c3)ccc21,0,14*,-27,-1,0,-1
O=C(Cc1cccc2ccccc12)NCC(=O)N1CCN(Cc2cccc(C(F)(F)F)c2)CC1,1,-3,-2,-4,x,x
COc1ccccc1NC(=O)CN1CCN(c2ccccc2)CC1,-2,15*,10,11,2,1
COc1ccc2[nH]cc(CCNC(=O)Cc3ccc(Cl)cc3)c2c1,-1,17*,-61,5,2,37*
